AC50, IC50 and outcome data for 25 compounds are collected here from PubChem BioAssay.

Broadly, the AC50 is the concentration at which the activity in the assay is half-maximal. What is called IC50 is the concentration that gives 50% inhibition.

Inconclusive results are not listed. Active and inactive are the calls of the source. Unless noted, cut-off not given; nearly all actives show AC50 up to about 26 µM.

The nature of experiment [1]: viability loss in pontine glioma line – cell-based, SU-DIPG-XVII, MIPE5.0, CellTiter-Glo, qHTS, dose response (AID 1347060).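 On AC50: cells exposed to compound for 48 hours before viability readout.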 The conditions noted are these: CellTiter-Glo ATP luminescence. For orientation: Cellular ATP, detected with luciferase, serves as a proxy for viable cell number.
A short description of experiment [2]: viability loss in pontine glioma line – cell-based, SU-DIPG-XIII, MIPE5.0, CellTiter-Glo, qHTS, dose response (AID 1347064; cut-off not given, nearly all actives have AC50 up to about 23 µM;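 on AC50: cells exposed to compound for 48 hours before the viability read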). The following applies: CellTiter-Glo ATP luminescence.
Experiment [3] in a line: viability loss in pontine glioma line – cell-based, SU-DIPG-XXV, MIPE5.0, CellTiter-Glo, qHTS, dose response (AID 1347065).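 Further: cells exposed to compound for 48 hours before ATP readout.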 The conditions noted are these: CellTiter-Glo ATP luminescence.
The nature of experiment [4]: JHH-DIPG-1 glioma cell viability, MIPE5.0 library, CellTiter-Glo luminescence, qHTS (AID 1347067).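 Further: cells exposed to compound for 48 hours before readout.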 The conditions noted are these: JHH-DIPG-1 glioma viability, CellTiter-Glo ATP luminescence.
A short description of experiment [5]: growth inhibition of DIPG cells – cell-based, MIPE5.0 library, qHTS (AID 1347068; cut-off not given, nearly all actives have IC50 up to about 30 µM;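 on IC50: cells exposed to compound for 48 hours before viability readout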). The conditions noted are these: SU-DIPG-XXV viability. (Quantitative high-throughput screening tests each substance at several concentrations.)

For the compound `Cc1cn(CCN2CCN(c3ccccc3-c3cc(C#N)cc(C(=O)NCCCN4CCCC4)c3)CC2)c2ccccc12`, the AC50 in experiment [1] is 8.33 µM (active); in experiment [2], 10.5 µM (active); in experiment [3] it was 7.42 µM (active); in experiment [4], 8.33 µM (active). The IC50 in experiment [5] was 7.42 µM (active).

Turning to `Cc1c(CN2CCC(Nc3ncnc4sc(CC(F)(F)F)cc34)CC2)ccc2c1cc(C#N)n2Cc1cn[nH]c1`, the concentration at half-maximal activity (AC50) in experiment [1] was 20.9 µM (active); in experiment [2], 23.5 µM (active); in experiment [3] it was 29.5 µM (active); in experiment [4], 18.6 µM (active). In addition, in experiment [5], the call was inactive.

Take `COc1cc(N2CCC(N3CCN(C)CC3)CC2)ccc1Nc1ncc(Cl)c(Nc2ccccc2P(C)(C)=O)n1`: the AC50 in experiment [1] is 0.105 µM (active); in experiment [2], 0.332 µM (active); in experiment [3], 0.186 µM (active); in experiment [4] it was 1.18 µM (active). In addition, the IC50 in experiment [5] is 1.05 µM (active).

Regarding `CN1C(=O)N[C@@H](Cc2c[nH]c3c(Cl)cccc23)C1=O`, the compound was classed as inactive in experiment [1], in experiment [2], in experiment [3], in experiment [4] and in experiment [5].

For the compound `CN(C)Cc1ccc(S(=O)(=O)n2ccc(/C=C/C(=O)NO)c2)cc1`, the AC50 in experiment [1] was 9.34 µM (active); in experiment [2] it was 5.9 µM (active); in experiment [3], 6.61 µM (active); in experiment [4] it was 9.34 µM (active). For the same compound, the IC50 in experiment [5] was 7.42 µM (active).

As for `COc1ccc(C(=O)N2CCN(c3ccc4c(c3)CCC(=O)N4)CC2)cc1OC`, the call in experiment [1], in experiment [2], in experiment [3], in experiment [4] and in experiment [5] was inactive.

With `Cc1ncsc1-c1ccc([C@H](C)NC(=O)[C@@H]2C[C@@H](O)CN2C(=O)[C@@H](NC(=O)COCCCOCCNC(=O)C[C@@H]2N=C(c3ccc(Cl)cc3)c3c(sc(C)c3C)-n3c(C)nnc32)C(C)(C)C)cc1`, the AC50 in experiment [1] was 0.132 µM (active); in experiment [2] it was 0.209 µM (active); in experiment [3], 0.0742 µM (active); in experiment [4], 0.0525 µM (active). Moreover, the IC50 in experiment [5] is 0.332 µM (active).

As for `CC1(C)CN(C(=O)c2ccc(-c3cccc4nc(NC(=O)C5CC5)nn34)cc2)C1`, the compound was called inactive in experiment [1], in experiment [2], in experiment [3], in experiment [4] and in experiment [5].

Take `N#Cc1ccnc(Nc2cc(C3CCN(C4COC4)CC3)cc(N3CCC(F)(F)C3)n2)c1`: the AC50 in experiment [1] is 2.63 µM (active); in experiment [2], 5.25 µM (active); in experiment [3], 1.48 µM (active); in experiment [4] it was 5.9 µM (active). For the same compound, the IC50 in experiment [5] was 11.8 µM (active).

Turning to `COc1cc2c(Oc3ccc4[nH]c(C)cc4c3F)ccnc2cc1OCC1(N)CC1`, the AC50 in experiment [1] was 3.32 µM (active); in experiment [2], 2.95 µM (active); in experiment [3], 2.95 µM (active); in experiment [4] it was 5.9 µM (active). For the same compound, in experiment [5], the IC50 is 16.6 µM (active).

Regarding `CCc1cccc2c3c([nH]c12)[C@@](CC)(CC(=O)O)OCC3`, the compound was classed as inactive in experiment [1], in experiment [2], in experiment [3], in experiment [4] and in experiment [5].

For the compound `Cc1cnc(Nc2ccc(F)cc2Cl)nc1-c1c[nH]c(C(=O)NC(CO)c2cccc(Cl)c2)c1` (stereo not given), the AC50 was 3.32 µM (active) in experiment [1], 5.9 µM (active) in experiment [2], 2.09 µM (active) in experiment [3] and 2.63 µM (active) in experiment [4]. Also, the IC50 in experiment [5] is 10.5 µM (active).

With `C[C@@H]1COCCN1c1cc(=O)n2c(n1)N(Cc1cncc(Cl)c1)[C@H](C(F)(F)F)CC2`, the call in experiment [1], in experiment [2], in experiment [3], in experiment [4] and in experiment [5] was inactive.

Turning to `O=C(NO)c1ccc(C2=Nc3ccccc3Oc3ccccc32)cc1`, the AC50 is 10.5 µM (active) in experiment [1], 5.25 µM (active) in experiment [2], 7.42 µM (active) in experiment [3] and 11.8 µM (active) in experiment [4]. The concentration for half-maximal inhibition (IC50) in experiment [5] is 14.8 µM (active).

For `COc1ccc(S(=O)(=O)Nc2cc(-c3csc(C#N)c3)ccc2C)cc1`, the concentration at half-maximal activity (AC50) is 0.0742 µM (active) in experiment [1], 0.166 µM (active) in experiment [2], 0.148 µM (active) in experiment [3] and 0.0934 µM (active) in experiment [4]. Besides, the IC50 in experiment [5] is 0.263 µM (active).

As to `COC(=O)N(CC(=O)O)Cc1cccc(OCc2nc(-c3ccc(Cl)cc3)oc2C)c1`, the compound was classed as inactive in experiment [1], in experiment [2], in experiment [3], in experiment [4] and in experiment [5].

For `CCS(=O)(=O)N1CCC([C@@H](C)n2c(C)c(C(=O)NCc3c(OC)cc(C)[nH]c3=O)c3ccccc32)CC1`, the compound was classed as inactive in experiment [1], in experiment [2], in experiment [3], in experiment [4] and in experiment [5].

For the compound `CNS(=O)(=O)c1ccc2c(c1)/C(=C/c1[nH]c3c(c1CCCN1CCN(C)CC1)CCCC3)C(=O)N2`, the half-maximal activity concentration (AC50) in experiment [1] was 7.42 µM (active); in experiment [2], 8.33 µM (active); in experiment [3], 7.42 µM (active); in experiment [4], 10.5 µM (active). Besides, the compound was classed as inactive in experiment [5].

In the case of `COc1cc(N2CCC(O)CC2)ccc1Nc1cc(Nc2ccccc2S(=O)(=O)C(C)C)c2cc[nH]c2n1`, the AC50 in experiment [1] is 23.5 µM (active); in experiment [2], 10.5 µM (active); in experiment [3] it was 7.42 µM (active); in experiment [4] it was 16.6 µM (active). Further, the outcome in experiment [5] was inactive.

As to `c1ccc2c(-c3cnn4cc(-c5ccc(OCCN6CCOCC6)cc5)cnc34)ccnc2c1`, the AC50 in experiment [1] is 12.9 µM (active); in experiment [2] it was 14.4 µM (active); in experiment [3] it was 9.1 µM (active); in experiment [4], 10.2 µM (active). For the same compound, in experiment [5], the compound was called inactive.

As for `Cc1cccc(Oc2cnc(=O)[nH]c2)c1`, the compound was classed as inactive in experiment [1], in experiment [2], in experiment [3], in experiment [4] and in experiment [5].

As for `CCCCNc1ncc2c(-c3ccc(F)cc3)nn(CC3CCC(N)CC3)c2n1` (stereo not given), the AC50 was 8.11 µM (active) in experiment [1], 8.11 µM (active) in experiment [2], 5.12 µM (active) in experiment [3] and 8.11 µM (active) in experiment [4]. For the same compound, the IC50 in experiment [5] was 7.23 µM (active).

For `FC(F)(F)c1ccc(Nc2nc(-c3c(C(F)(F)F)nc4ccccn34)cs2)cc1`, the AC50 in experiment [1] is 0.372 µM (active); in experiment [2], 14.8 µM (active); in experiment [3], 0.372 µM (active); in experiment [4] it was 1.86 µM (active). Also, the IC50 in experiment [5] was 3.32 µM (active).

As for `O=C(O)CNC(=O)c1ncc(-c2cccc(Cl)c2)cc1O`, the compound was classed as inactive in experiment [1], in experiment [2], in experiment [3], in experiment [4] and in experiment [5].

For the compound `COc1cc2c(cc1O)CCN[C@]21CS[C@@H]2c3c(OC(C)=O)c(C)c4c(c3[C@H](COC1=O)N1[C@@H]2[C@H]2c3c(cc(C)c(OC)c3O)C[C@@H]([C@@H]1O)N2C)OCO4`, the concentration at half-maximal activity (AC50) was 0.000382 µM (active) in experiment [1], 0.00135 µM (active) in experiment [2], 0.00152 µM (active) in experiment [3] and 0.000679 µM (active) in experiment [4]. Also, the IC50 in experiment [5] is 0.0241 µM (active).
